NALP1 inh = inhibitors of NALP1 inflammasome in yeast. S. cerevisiae NALP1/ASC/caspase-1 growth, X-gal OD620, 72 h. inhibition, % at 10 µM. 0.61% of 280,000 active. AID 2071; in the data active means inhibition mostly above about 24%, no sharp cut-off; inactive means mostly below about 32%
NLRP3 yeast inh = inhibitors of NALP3 inflammasome in yeast. inhibition, % at 10 µM. 0.39% of 330,000 active. Yeast reconstituted NLRP3/ASC/caspase-1, beta-gal luminescence, 24 h;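 active means inhibition of 50% or more; inactive means inhibition below 50%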
TIM10 inh = inhibits growth of TIM10 yeast strain; S. cerevisiae TIM10 strain growth, BacTiter-Glo luminescence, 24 h; inhibition, % at 10 µM; 1.4% of 330,000 active;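 active means inhibition of 40% or more at the single tested concentration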;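 further: wild-type TIM10 isogenic control strain grown at permissive 25 °C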
V-ATPase pHluor = regulators of yeast V-ATPase proton transport; S. cerevisiae, pHLuorin cytosolic pH fluorescence; response, % at 10 µM; 0.37% of 350,000 active; AID 504577; in the data active means response mostly above about 7.3%, no sharp cut-off; inactive means mostly below about 5.4%; further: actives read high
tim23-1 inh = tim23-1 yeast growth inhibition | 1.3% of 330,000 active | AID 463212 | S. cerevisiae tim23-1 growth, BacTiter-Glo luminescence, 24 h | inhibition, % at 20 µM;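 active means growth inhibition of the mutant yeast at or above 50%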;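 further: temperature-sensitive mutant grown at 25 °C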
tim10-1 inh = growth inhibitors of tim10-1 mutant yeast. S. cerevisiae tim10-1 ts strain growth, BacTiter-Glo, 24 h. inhibition, % at 20 µM. 2.2% of 330,000 active. AID 463190;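 active means inhibition of at least 40%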;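 further: mutant grown at 25 °C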
tim10-1 confirm = confirmation of tim10-1 mutant yeast growth inhibitors; shares compounds with tim10-1 inh; S. cerevisiae tim10-1 ts strain growth, BacTiter-Glo, 24 h; inhibition, % at 20 µM; 56% of 7,400 active;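 active means inhibition of yeast growth at or above a set limit in either of two repeat tests at 20 µM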;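 further: tim10-1 mutant grown at permissive 25 °C to find synthetic lethal compounds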
Numbers stand for hits; – = inactive; · = no result given. Hits are enriched below; roughly 4.2% of the tested compounds scored in any of these assays.

SMILES | NALP1 inh | NLRP3 yeast inh | TIM10 inh | V-ATPase pHluor | tim23-1 inh | tim10-1 inh | tim10-1 confirm
O=[N+]([O-])c1ccc2c(c1Nc1ccccc1Cl)=NC1(CCCCC1)N=2 | – | – | – | – | – | – | ·
CCC(=O)c1cn(CC(=O)Nc2ccc(OC)cc2)c2ccccc12 | – | – | – | – | – | – | ·
COc1ccc(NS(=O)(=O)c2cccc(NC(=O)NCCCl)c2)cc1 | – | – | – | – | – | – | ·
CN(C)c1nc(OCCOC(=O)Nc2ccc(Cl)cc2Cl)nc(N(C)C)n1 | – | – | – | – | – | 41.6 | –
C=CCN(CC(=O)NCC1CCCO1)C(=O)CCC(=O)Nc1cc(C)on1 (stereo unspecified) | – | – | – | – | – | – | ·
Cc1cnccc1CN(C)Cc1cn(C)nc1-c1ccc(Oc2ccccc2)cc1 | – | – | – | – | – | 40.4 | –
CC1(C)CC(=O)C2=C(C1)OC(N)=C(C#N)[C@@H]2c1ccccc1[N+](=O)[O-] | – | – | – | – | – | – | ·
COc1ccc(Nc2nc(-c3cccs3)nc3ccccc23)cc1 | – | – | – | – | – | – | ·
CCOC1(OCC)N=C(N)C2(C#N)C(c3cccc(C)c3)C12C#N (stereo unspecified) | – | – | – | – | – | – | ·
O=C1C2C3C=CC(C3)C2C(=O)N1c1ccccc1 (stereo unspecified) | – | – | – | – | – | – | ·
C/C(CC(=O)Nc1ccc(Cl)c(C(F)(F)F)c1)=N\NC(=O)c1cnccn1 | – | – | – | – | – | 49.0 | –
Cn1c(-c2sccc2OCc2ccccc2)n[nH]c1=S | – | – | – | – | – | 50.0 | –
COc1ccccc1/C=C\C(=O)NCC(=O)N/N=C/c1cccc(OC)c1O | – | – | – | – | – | 50.9 | –
COC(=O)NNC(=O)COc1ccc2ccccc2c1Br | – | – | – | – | – | 45 | –
Cc1onc(-c2ccccc2)c1C(=O)NC(=S)Nc1sc2c(c1C#N)CCC(C)C2 (stereo unspecified) | – | – | – | – | – | – | ·
Cc1ccc(OCCn2cnc3cc([N+](=O)[O-])ccc3c2=O)cc1 | – | – | – | – | – | 46 | –
COc1ccccc1C(=O)Nc1cc(C)on1 | – | – | – | – | – | – | ·
COc1ccc(Br)cc1[C@H]1[C@H]2C=CC[C@@H](C)[C@@H]2C(=O)N1Cc1ccccc1 | · | – | – | – | – | 59.7 | 42.3
COc1cc(CNc2ccccc2Oc2cc(=O)n(C)c(=O)n2C)cc(OC)c1OC | – | – | – | – | – | – | ·
Cc1ccc(C(=O)N2CCN(c3ccc(C(F)(F)F)cn3)CC2)c(C)c1 | – | – | – | – | – | 44 | –
Cc1ccc(C)c(N2CCN(C(=O)c3ccc4c(c3)c(C)c(C)n4C)CC2)c1 | – | – | – | – | – | 43.4 | –
Cc1ccc(-c2cccc(OC(=O)c3ccccc3F)c2)cc1 | – | – | – | – | – | – | ·
COc1ccc(NC(C)=[N+](C)CCNS(=O)(=O)c2ccc(Cl)cc2)cc1 | – | – | – | – | – | – | ·
Cc1ccc(-c2nc3cc(C)ccc3o2)cc1 | – | – | – | – | – | – | ·
Cc1ccc(-c2noc(CN(C(=O)c3ccc4c(c3)OCO4)C(C)C)n2)cc1 | – | – | – | – | – | – | ·
SMILES | NALP1 inh | NLRP3 yeast inh | TIM10 inh | V-ATPase pHluor | tim23-1 inh | tim10-1 inh | tim10-1 confirm
Cc1cc(O)c(C(=O)/C=C/c2ccc(C(C)C)cc2)c(=O)o1 | – | – | – | – | – | 42.7 | 32.7
O=C(NC(NNc1ccc([N+](=O)[O-])cc1)(C(F)(F)F)C(F)(F)F)c1ccc(Cl)cc1 | – | – | – | – | – | 64.0 | 50.8
COc1cc(OC)c(C(=O)O/N=C(\N)c2cccc(C)c2)cc1OC | – | – | – | – | – | 48 | 41
Cc1ccc(C2=NN(C(=O)C3CCCO3)C(c3ccco3)C2)cc1 (stereo unspecified) | – | – | – | – | – | 41 | –
CCn1c(SC(C)C)nnc1-c1cc(-c2ccccc2)sc1N | – | – | – | – | – | 46.4 | 38.5
N/C(=N\OC(=O)c1cc(Cl)ccc1Cl)c1ccncc1 | – | – | – | · | – | – | ·
CCCOc1cc(C)c(S(=O)(=O)NC2CC(C)(C)NC(C)(C)C2)cc1C | – | – | – | – | – | – | ·
CCCc1sc(N)nc1-c1ccc(Cl)cc1 | – | – | – | – | – | 43 | –
COc1ccc(C(=O)NCc2nnc(SCC(=O)N3CCOCC3)o2)cc1 | – | – | – | – | – | – | ·
Nc1c(C(=O)NCc2ccc(F)cc2)c2nc3ccccc3nc2n1CCCN1CCOCC1 | – | – | – | – | – | 60.2 | –
c1ccc(Cn2ncc3c(N4CCOCC4)ncnc32)cc1 | – | – | – | – | – | – | ·
CC(C)(C)c1csc(SCC(=O)Nc2ccc(Cl)cn2)n1 | – | – | – | – | – | 42.6 | –
COc1ccccc1-c1ccc(/C=C2\C=CC(=O)O2)o1 | – | – | – | – | – | 48 | 36
N#Cc1ccc(C(=O)NC23CC4CC(CC(C4)C2)C3)cc1 | – | – | – | – | – | 40.6 | –
S=C(Nc1ccc(Cl)cc1)NC1CCCCC1 | – | – | – | – | – | – | ·
N#Cc1cc(O)c(-n2nnc3ccccc32)cc1C#N | – | – | – | – | – | – | ·
CN(C)CCCN1c2ccccc2Sc2ccc(C(F)(F)F)cc21 | – | – | – | – | – | 44 | –
O=C(CC1Oc2ccccc2NC1=O)NC1CCCC1 (stereo unspecified) | – | – | – | – | – | – | ·
CC(C)(C)C(=O)NCCc1nc2ccccc2n1CC(=O)c1ccc(Cl)cc1 | – | – | – | – | – | – | ·
O=C(NCc1nc2ccccc2[nH]1)C1=C[C@@H](C2CC2)C[C@@H](OCc2ccc(CO)cc2)O1 | – | – | – | – | – | – | ·
CCOC(=O)c1c(-c2ccc(C)o2)csc1NC(=S)NC(=O)N(C)C | – | – | – | – | – | 55.4 | 45.5
O=C(COc1cc2oc(=O)cc(-c3ccccc3)c2cc1Cl)NCc1ccccn1 | – | – | – | – | – | 41.9 | –
COc1ccccc1/C=C/C=N/n1c(-c2ccncc2)n[nH]c1=S | – | – | – | – | – | – | ·
O=C(O)CCC(=O)OCCc1cc2ccccc2c(=O)o1 | · | – | – | – | – | – | ·
Nc1nnc(CC2=CCCCC2)s1 | – | – | – | – | – | – | ·
Cc1ccc(Nc2nc3c([nH]2)c(=O)n(C)c(=O)n3C)cc1 | – | – | – | – | – | – | ·
COc1ccc(-c2nc(C)ncc2-c2ccccc2)c(O)c1 | – | – | – | – | – | 41 | –

Bioassay records deposited in PubChem by several laboratories.
